Records with an inconclusive call do not appear. Entries that show only a call come without a potency. A number with no mark means an inactive call. Activity calls are given as the source filed them. The call rests on the fitted dose curve.

Chain of 5-hydroxytryptamine receptor 2A (Homo sapiens) (P28223 whole entry, looked up): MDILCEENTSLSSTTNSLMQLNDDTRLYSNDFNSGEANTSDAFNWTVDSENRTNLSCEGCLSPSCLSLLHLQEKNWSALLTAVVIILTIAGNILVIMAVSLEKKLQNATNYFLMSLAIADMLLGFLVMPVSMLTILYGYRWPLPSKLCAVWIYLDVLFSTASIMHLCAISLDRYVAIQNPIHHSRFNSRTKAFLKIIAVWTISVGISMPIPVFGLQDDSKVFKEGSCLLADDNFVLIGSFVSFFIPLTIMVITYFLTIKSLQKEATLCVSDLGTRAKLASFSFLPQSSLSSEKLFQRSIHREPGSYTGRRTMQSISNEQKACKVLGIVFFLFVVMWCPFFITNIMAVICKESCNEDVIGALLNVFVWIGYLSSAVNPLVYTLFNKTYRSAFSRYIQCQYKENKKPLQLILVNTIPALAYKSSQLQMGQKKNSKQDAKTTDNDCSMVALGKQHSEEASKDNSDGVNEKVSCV

This experiment deals with 5-hydroxytryptamine receptor 2A (Homo sapiens) (UniProt P28223). Nature of the experiment: 5-hydroxytryptamine receptor 2A (HTR2A) small molecule agonists, cell-based qHTS assay (AID 1963587). Further: nearly all actives have a fitted effect of over 30% in size. The conditions noted are these: HTR2A-CHO cells, calcium flux fluorescence, agonist mode; series mostly up to 76.8 µM. From the text:
National Center for Advancing Translational Sciences [NCATS]
Division of Preclinical Innovation [DPI]
U.S. Environmental Protection Agency [EPA]
National Institutes of Environmental Health Sciences [NIEHS]
National Toxicology Program [NTP]
U.S. Food and Drug Administration [FDA]
The HTR2A receptor is a subtype of the 5-HT2 receptor that belongs to the serotonin receptor family and is a G protein-coupled receptor (GPCR). The HTR2A-CHO cell line stably expressing human 5-hydroxytryptamine receptor 2A (HTR2A) can be used for screening agonists of interactions between 5-HT2 and its ligands. The HTR2A-CHO calcium flux assay is a homogeneous fluorescence-based assay for detecting the intracellular calcium level using FDSS kinetic plate reader system.
HTR2A-CHO cells were dispensed at 2000 cells/3uL/well in 1536-well black-clear bottom plates using a Multidrop Dispenser. After the assay plates were incubated at a 37 C/5% CO2 incubator for 18 h, 3 uL of Dye Loading Buffer was transferred to the assay plate by a Flying Reagent Dispenser. The assay plates were incubated at 37 C for 1h. For agonist mode, 23 nL of compounds dissolved in DMSO, positive controls or DMSO only was transferred to the assay plate by a pin tool. The fluorescence intensity in the plates was measured using FDSS 7000EX kinetic plate reader for 2 min at 1 sec intervals.
As for `N#Cc1ccccc1O`, the Potency entry was “inactive”. For the compound `CCCCCCC(C)Nc1ccc(Nc2ccccc2)cc1` (stereo not given), the Potency result is “inactive”. On the same count and under the same terms, the same measure for `Cc1c(O)cccc1O`: “inactive”. On the same count and under the same terms, under `OCCN1CCN(CCO)CC1` stands “inactive”. Take `Brc1cc2ccccc2c2ccccc12`: the Potency result is “inactive”. Still for that read-out and setting: the same measure for `O=C(O)CCc1nc2ccccc2[nH]1`: “inactive”; for `COCCOc1cc2cc(C(=O)NC3CCN(C(C)C)CC3)n(CC(=O)Nc3ccc(Cl)cn3)c2cn1`: “inactive”; for `CCOc1ccccc1OCCN[C@H](C)Cc1ccc(OC)c(S(N)(=O)=O)c1`: “inactive”. Still for that read-out and setting: under `CC(=O)OCCC(C)CC(C)(C)C` (stereo not given) stands “inactive”; under `CC(C)C1=CC2=CC[C@@H]3[C@](C)(CCC[C@@]3(C)C(=O)O)[C@H]2CC1`, “inactive”. Consider `Nc1cc(Cl)c([N+](=O)[O-])cc1O`, for which the Potency entry is “inactive”. Consider `COc1cc(N)ccc1C`, for which the Potency entry is “inactive”.

Consider `COC(=O)c1ccccc1OC`, for which the Potency result is “inactive”. Turning to `CC(CSC(=O)c1ccccc1)C(=O)N1C[C@@H](Sc2ccccc2)C[C@H]1C(=O)O` (stereo not given in full), the activation is -7.52% [at 15.9 µM].

`Cc1nn(C)c(Oc2ccccc2)c1/C=N/OCc1ccc(C(=O)OC(C)(C)C)cc1`: the Potency result was “inactive”. As to `NNC(=O)CP(=O)(c1ccccc1)c1ccccc1`, the Potency result is “inactive”.

With `CC/C=C\CC/C=C/CO`, the Potency entry is “inactive”. On to `COC(=O)C(C)=O`, for which the Potency entry is “inactive”. Same read-out and setting: under `CCCCN(CCCC)C(=S)SSC(=S)N(CCCC)CCCC` stands “inactive”. On the same count and under the same terms, under `OCCCCCO` stands “inactive”. With `COCCOC[C@H](CC1(C(=O)NC2CCC(C(=O)O)CC2)CCCC1)C(=O)Oc1ccc2c(c1)CCC2` (stereo not given in full), the Potency result was “inactive”. As for `O=S(=O)(Oc1ccc(Cl)cc1)c1ccccc1`, the Potency entry is “inactive”. In the case of `CCCCCC(CO)CCC` (stereo not given), the Potency entry was “inactive”. The same measure, in the same setting: under `O=C(O)c1ccccc1C(=O)OCc1ccccc1` stands “inactive”.

For the compound `Brc1c2ccccc2c(Br)c2ccccc12`, the activation is 0.903% [at 7.02 µM]. Take `C/C(=C\c1ccc(C(=O)O)cc1)c1ccc2c(c1)C(C)(C)CCC2(C)C`: the Potency result was “inactive”. The same measure, in the same setting: the same measure for `CC1=NN(c2cc(Cl)c(S(=O)(=O)O)cc2Cl)C(=O)C1N=Nc1ccc(S(=O)(=O)O)cc1` (stereo not given): “inactive”; for `C[C@@H](N)C(=O)O`: “inactive”; for `c1ccc(-c2ccccc2-c2ccccc2)cc1`: “inactive”. With `O=[N+]([O-])c1cccc(C(F)(F)F)c1`, the Potency entry is “inactive”.

Turning to `CCn1nc(C)c2c1C(=O)NCC(c1ccc(O)cc1)=N2`, the Potency entry was “inactive”. As for `COC(=O)CC(C)=O`, the Potency result was “inactive”. As for `CCC(C)c1cc(C(C)(C)C)c(O)c(C(C)(C)C)c1` (stereo not given), the Potency result was “inactive”. As for `O=C(O)CCCCCCCCCC(=O)O`, the Potency entry is “inactive”. Regarding `CN1CCC(=C2c3ccccc3Sc3ccccc32)CC1`, the Potency entry was “inactive”.

In the case of `O=C(O)O`, the activation was -3.03% [at 7.02 µM]. On to `O=C(O)Cc1cc(I)c(Oc2ccc(O)c(I)c2)c(I)c1`, for which the Potency entry is “inactive”. `CCC(=O)OCCC(C)CCC=C(C)C` (stereo not given): the Potency entry is “inactive”. With `CCCCOC(=O)CCCCC(=O)OCCCC`, the Potency entry is “inactive”.

With `CCC(C)(CN(C)C)OC(=O)c1ccccc1` (stereo not given), the Potency result is “inactive”.

These data come from PubChem BioAssay (Tox21).
